According to the supplement of paper PMC6522484:
± gives the standard deviation of the averaged measurements.

Assays:
[1] = test system: DLD1; experiment: cell viability (CellTiter-Glo) relative to plate median (fraction of plate median); higher = more viable cells; settings: 5 µM; treatment time 24 h; reporter: 7TFP
How it was run: (§1)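 Luminescence, normalised well by well to the plate median, is tabulated as a mean of independent replicates. There were two replicates, run on colorectal cancer lines stably transduced with lentiviral TCF/Wnt firefly luciferase reporters and dosed with library compounds at a final 5 µM for 24 h. Readouts were firefly luciferase or CellTiterGlo on parallel plates.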

[2] = test system: HCT116; experiment: as above; settings: 5 µM; treatment time 24 h; reporter: TCF4/Wnt
How it was run: as §1

[3] = test system: SW480; experiment: as above; settings: 5 µM; treatment time 24 h; reporter: 7TFP
How it was run: as §1

[4] = test system: DLD1; experiment: TCF/Wnt firefly luciferase reporter signal relative to plate median (fraction of plate median); higher = higher Wnt reporter signal; settings: 5 µM; treatment time 24 h; reporter: 7TFP
How it was run: as §1

[5] = test system: SW480; experiment: as above; settings: 5 µM; treatment time 24 h; reporter: 7TFP
How it was run: as §1

| Compound | cell viability [1] | cell viability [2] | cell viability [3] | TCF/Wnt firefly luciferase reporter signal [4] | TCF/Wnt firefly luciferase reporter signal [5] |
| --- | --- | --- | --- | --- | --- |
| O=C(/C=C/c1ccc(O)c(O)c1)OCCc1ccccc1 | 0.892 ± 0.031 | 0.94 ± 0.039 | 0.963 ± 0.023 | 0.948 ± 0.059 | 0.9925 ± 0.0078 |
| COC(=O)c1c(C)c2c(c(C)c1O)OC(=O)c1c(C)c(Cl)c(O)c(Cl)c1O2 | 0.994 ± 0.037 | 0.865 ± 0.016 | 0.9555 ± 0.0078 | 0.895 ± 0.083 | 0.933 ± 0.057 |
| C[C@@H]1CC(=O)c2c(ccc3c2C(=O)c2cccc(O)c2C3=O)C1 [Ochromycinone (Isoform C, Compound ID 7613)] | 1.02 ± 0.091 | 1.08 ± 0.099 | 1.1 ± 0.064 | 1.09 ± 0.13 | 1.04 ± 0.11 |
| CC(COc1ccccc1)N(CCCl)Cc1ccccc1 (stereo not given) | 1 ± 0.057 | 1.05 ± 0.028 | 0.978 ± 0.025 | 1.05 ± 0.21 | 1.03 ± 0.014 |
| Cn1c([N+](=O)[O-])cnc1COC(N)=O | 0.999 ± 0.072 | 1.07 ± 0.071 | 1.03 ± 0.014 | 1.05 ± 0.028 | 0.996 ± 0.12 |
| COc1ccc(/C=C/C(=O)c2ccc(O)cc2O)cc1 | 0.938 ± 0.088 | 0.947 ± 0.065 | 1.035 ± 0.0071 | 1.085 ± 0.0071 | 0.794 ± 0.054 |
| CCN(CC)CCNc1ccc(CO)c2sc3ccccc3c(=O)c12 | 1.1 ± 0.028 | 1.02 ± 0.014 | 0.995 ± 0.0057 | 1.16 ± 0.18 | 0.988 ± 0.1 |
| O=C(O)c1cccnc1C(=O)O | 1.07 ± 0.021 | 1.095 ± 0.0071 | 1.03 ± 0.014 | 1.04 ± 0.15 | 1.1 ± 0.085 |
| Nc1ccc(/N=N/c2ccccc2)c(N)n1 | 1.1 ± 0.2 | 1.07 ± 0.035 | 1.1 ± 0.035 | 1.285 ± 0.0071 | 1.3 ± 0.028 |
| Cc1c(Cl)cccc1Nc1ccccc1C(=O)O | 0.981 ± 0.041 | 1.04 ± 0.014 | 0.914 ± 0.039 | 0.979 ± 0.12 | 0.862 ± 0.022 |
| CC(=O)O[C@@H]1C=C[C@]2(C)C(C[C@@H](OC(C)=O)[C@]3(C)C4=CC(=O)O[C@H](c5ccoc5)[C@@]4(C)CCC23)C1(C)C (stereo not given in full) | 1.06 ± 0.035 | 1.08 ± 0.042 | 1.03 ± 0.014 | 1.09 ± 0.021 | 1.12 ± 0.078 |
| CO[C@@H]1[C@@H](OC(N)=O)[C@@H](O)[C@H](Oc2ccc3c(O)c(NC(=O)c4ccc(O)c(CC=C(C)C)c4)c(=O)oc3c2C)OC1(C)C | 0.988 ± 0.088 | 0.8935 ± 0.005 | 1.004 ± 0.0085 | 1.27 ± 0.05 | 1.14 |
| COc1ccc(-c2coc3cc(OC(C)=O)cc(OC(C)=O)c3c2=O)cc1 | 1.01 ± 0.023 | 0.994 ± 0.079 | 0.976 ± 0.0057 | 1.34 ± 0.3 | 1.23 ± 0.16 |
| C=CCSCC1Nc2cc(Cl)c(S(N)(=O)=O)cc2S(=O)(=O)N1 (stereo not given) | 1.07 ± 0.042 | 1.11 ± 0.085 | 1.03 ± 0.021 | 1.06 ± 0.071 | 1.02 ± 0.028 |
| CC(=O)c1cc2c(cc1O)OC(C)(C)C=C2 | 1.09 ± 0.099 | 1 ± 0.011 | 1.03 ± 0.014 | 0.99 ± 0.057 | 1.01 ± 0.023 |
| CS(=O)(=O)c1ccc(C2=C(c3ccccc3)C(=O)OC2)cc1 | 1 ± 0.037 | 1.04 ± 0.042 | 0.9705 ± 0.0035 | 1.19 ± 0.092 | 1.05 ± 0.071 |
| CN(C)/N=N/c1[nH]cnc1C(N)=O | 0.982 ± 0.015 | 0.986 ± 0.02 | 0.971 ± 0.0099 | 1.06 ± 0.11 | 1.06 ± 0.11 |
| Nc1c2c(nc3ccccc13)CCCC2O (stereo not given) | 1.01 ± 0.018 | 1.12 ± 0.028 | 0.954 ± 0.021 | 0.932 ± 0.016 | 0.931 ± 0.03 |
| CSc1ccc2c(c1)N(CCC1CCCCN1C)c1ccccc1S2 (stereo not given) | 1.01 ± 0.048 | 1.02 ± 0.076 | 1.115 ± 0.0071 | 0.928 ± 0.039 | 0.895 ± 0.1 |
| N[C@H](Cc1ccccc1)C(=O)O | 1.03 ± 0.066 | 1.07 ± 0.064 | 1.01 ± 0.078 | 1.17 ± 0.05 | 1 ± 0.15 |
| CN(C)C(=O)Nc1ccc(Cl)c(Cl)c1 | 0.959 ± 0.035 | 0.989 ± 0.016 | 0.966 ± 0.042 | 1.14 ± 0.099 | 1.15 ± 0.078 |
| CC1(C)C[C@@H]2/C(CO)=C\C=C/[C@@](C)(O)CC[C@]21O | 1.08 ± 0.2 | 0.946 ± 0.063 | 1 ± 0.022 | 1.11 ± 0.24 | 0.818 ± 0.093 |
| N[C@@H](CCC(=O)N[C@@H](CS)C(=O)NCC(=O)O)C(=O)O | 1.03 ± 0.042 | 1.06 ± 0.11 | 1.02 | 1.03 | 1.13 ± 0.13 |
| Nc1ccc(S(=O)(=O)c2ccc(N)cc2)cc1 | 1.08 ± 0.057 | 0.956 ± 0.063 | 1.02 | 0.94 ± 0.054 | 0.922 ± 0.059 |
| COc1ccc2cc([C@H](C)C(=O)O)ccc2c1 | 1.02 ± 0.039 | 0.981 ± 0.083 | 1.045 ± 0.0071 | 0.969 ± 0.13 | 0.941 ± 0.065 |
| C#CCCCCCCCCCCCC(O)CC(O)CO.C=CCCCCCCCCCCCC(O)CC(O)CO (stereo not given) | 1.015 ± 0.0071 | 0.974 ± 0.0099 | 1.01 ± 0.051 | 1.05 ± 0.18 | 0.974 ± 0.11 |
| O=C(O)C1=CCCNC1 | 1.01 ± 0.061 | 1.01 ± 0.037 | 1 ± 0.013 | 1.13 ± 0.028 | 1.04 ± 0.16 |
| Cc1cc(-c2ncc(CC(=O)Nc3ccc(-c4cnccn4)cn3)cc2C)ccn1 | 0.974 ± 0.052 | 0.975 ± 0.032 | 0.914 ± 0.0028 | 0.921 ± 0.042 | 0.847 ± 0.21 |
| CCN1CCN(C(=O)N[C@@H](C(=O)N[C@@H]2C(=O)N3C(C(=O)O)=C(CSc4nnnn4C)CS[C@H]23)c2ccc(O)cc2)C(=O)C1=O | 0.973 ± 0.053 | 1.06 ± 0.035 | 0.951 ± 0.023 | 0.886 ± 0.042 | 1.01 ± 0.098 |
| Oc1c(I)cc(I)c2cccnc12 | 0.992 ± 0.11 | 0.931 ± 0.035 | 0.939 ± 0.016 | 0.928 ± 0.026 | 0.984 ± 0.14 |
